D1 antagonist = human D1 dopamine receptor antagonism; P21728; HEK293 TREx D1 cells, calcium flux, dopamine EC80; stronger effect = lower value; activity change, negative = inhibition, % at 10 µM; 360,000 compounds, 3.2% hits; AID 504652; in the data active means activity change below about -30%
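Kinetic fluorescence of a calcium dye serves as the read-out. D1-expressing Hek293 Trex cells, induced overnight at 30 C, are exposed to compound for 180 s before an EC80 dopamine addition, then read 180 s further.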
TRHR agonist = agonists of human TRH receptor; TRHR cells, calcium flux fluo-8, FDSS agonist mode; activation, % at 2 µM; 360,000 compounds, 0.18% hits; AID 493084
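Fluo-8-loaded TRHR cells; 10 s baseline, compound added, kinetic Ca2+ fluorescence read 1/s, agonist mode.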
USP1-UAF1 inh = inhibitors of human USP1/UAF1 deubiquitinase; O94782; Potency, µM (highest dose often 57.1 µM), usual class: inhibitors; 390,000 compounds, 0.23% hits; recombinant USP1/UAF1, Ub-Rhodamine cleavage fluorescence; active means well fitted inhibition curve with a large enough effect; inconclusive means small, poorly fitted or top-dose-only effect; inactive means no such curve, though single readings can be large or run the other way; further: nearly all actives have a fitted effect of over 60% in size
Target sequence (O94782 whole entry, looked up): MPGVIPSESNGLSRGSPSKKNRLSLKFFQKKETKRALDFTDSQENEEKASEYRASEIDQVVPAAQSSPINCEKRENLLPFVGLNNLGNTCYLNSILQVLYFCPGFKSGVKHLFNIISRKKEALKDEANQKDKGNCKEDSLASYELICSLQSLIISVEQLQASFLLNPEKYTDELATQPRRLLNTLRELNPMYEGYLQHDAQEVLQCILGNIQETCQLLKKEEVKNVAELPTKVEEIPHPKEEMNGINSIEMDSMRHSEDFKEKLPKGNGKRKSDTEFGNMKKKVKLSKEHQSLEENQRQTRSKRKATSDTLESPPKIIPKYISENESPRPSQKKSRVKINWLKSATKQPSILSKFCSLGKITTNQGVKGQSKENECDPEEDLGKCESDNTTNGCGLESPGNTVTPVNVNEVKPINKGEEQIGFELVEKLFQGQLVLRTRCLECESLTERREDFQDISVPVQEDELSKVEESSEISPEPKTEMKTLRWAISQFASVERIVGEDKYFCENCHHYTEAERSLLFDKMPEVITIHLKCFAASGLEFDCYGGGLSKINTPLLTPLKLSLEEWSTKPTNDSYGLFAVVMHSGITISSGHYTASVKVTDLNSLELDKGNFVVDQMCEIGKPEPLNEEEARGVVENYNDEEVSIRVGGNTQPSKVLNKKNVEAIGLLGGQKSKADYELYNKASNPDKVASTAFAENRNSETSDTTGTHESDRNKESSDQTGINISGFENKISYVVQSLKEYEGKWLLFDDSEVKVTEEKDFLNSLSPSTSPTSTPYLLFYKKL
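High-throughput fluorogenic screen: 1nM USP1/UAF1 complex, Ub-Rho substrate 150nM final, 50mM HEPES pH 7.8 with 0.5mM EDTA, 0.1 mg/ml BSA, 1mM TCEP and 0.01% Tween-20.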
D1 potentiator = potentiators of human D1 dopamine receptor. P21728. 360,000 compounds, 0.036% hits. HEK293 TREx D1 cells, calcium flux, dopamine EC20 potentiation. potentiation, % at 10 µM; in the data active means potentiation above about 30%
D1 ag = activates the human D1 dopamine receptor | P21728 | HEK293 T-REx D1 cells, calcium flux, agonist mode | activation, % at 2 µM | 360,000 compounds, 1% hits
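Tetracycline-induced HEK293 TREx D1 cells, force-coupled to calcium signalling, were dye-loaded with a no-wash calcium kit. Compound was pin-added after a 10 s baseline. Fluorescence was read kinetically at 1 cycle/s for 180 s, with calcium rises flagged as agonism.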
TRHR PAM = allosterically enhances the human TRH receptor. enhancement, % at 2 µM. AID 493056. TRHR cells, fluo-8 calcium fluorescence, EC20 TRH enhancement. 360,000 compounds, 0.66% hits; in the data active means enhancement above about 30%
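TRHR-expressing cells loaded with fluo-8 calcium dye were read kinetically (ex 480/em 530) during compound addition, then stimulated with an EC20 of TRH (10 nM final). Enhancement of the Gq-mediated intracellular calcium response was scored.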
Each line names hits and unclear results; the compound was inactive in the other large screens. This is a sample that favours compounds with a hit; in the whole collection about 4.4% have one here. Unless noted, no stated cut-off is given here; in the data, active means activation above about 30%; inactive means the rest.

COc1cccc(-n2c(=O)c3c(C)c(C(=O)N(C)C)sc3n(Cc3ccc(F)cc3Cl)c2=O)c1	D1 antagonist -31
Cc1ccc(C(=O)NNC(=S)NC(=O)c2ccco2)cc1	D1 ag 59.1
COc1ccc(OCC(=O)NC(Cc2c[nH]c3ccccc23)C(=O)O)cc1 (centres undefined)	none
Cc1ccc2[nH]c3c(c2c1)CN(C(=O)CN1CCN(Cc2ccc4c(c2)OCO4)CC1)CC3	D1 antagonist -35, D1 ag 42
Cc1ccc(C(=O)NNC(=O)CCOc2cccc(C)c2)cc1	none
COC(=O)c1cc(OC)c(OC)cc1NC(=O)c1ccc2c(c1)CCN2S(=O)(=O)c1ccccc1	none
CCOc1cccc(-c2c(C(=O)N/N=C(\C)c3cccs3)nnn2-c2nonc2N)c1	D1 ag 95
CCOCCCNC(=O)C(NC(=O)C1CCC(C)CC1)C(C)C (centres undefined)	none
C=CCNc1nc(N)c(C(=C(C#N)C#N)c2ccc(Br)cc2)s1	D1 antagonist -31.5
C/C(=N\Nc1ncc(Cl)cc1Cl)c1ccccn1	D1 antagonist -40.5
O=C(NCC(c1ccc2c(c1)OCO2)N1CCN(c2ccccc2)CC1)C(=O)Nc1cccc(F)c1 (centres undefined)	none
Cc1ccc(OCc2nnc(SCC(=O)N3c4ccccc4Sc4ccc(Cl)cc43)o2)cc1	D1 antagonist -32
Cc1ccc(-n2nc(-c3ccc(OC(F)(F)F)cc3)cc2N)cc1C	D1 antagonist -32
CC1CN(Cc2ccccc2)c2nc3c(c(=O)[nH]c(=O)n3C)n2C1 (centres undefined)	none
CC(C)N(C(=O)CSc1ccc(S(=O)(=O)N2CCCCC2)cn1)C(C)C	none
Cc1ccc(-c2cccc(C3CC=CC4C3C(=O)N(Cc3ccccc3)C4c3cc(C)ccc3F)c2)cc1 (centres undefined)	D1 antagonist -66
CC(=O)n1nc(-c2ccco2)nc1N	none
CC(=O)c1c(O)cc(C)n(Cc2ccccc2)c1=O	none (no result: D1 antagonist, TRHR agonist, D1 potentiator, D1 ag, TRHR PAM)
O=C(N/N=C/c1cc(Br)cc(Br)c1O)c1ccncc1	USP1-UAF1 inh inconclusive, D1 ag 54
COc1ccc(Cl)cc1NC(=O)Nc1cccc([N+](=O)[O-])c1C	D1 antagonist -64
COc1cc(OC)c2c(C)c(CC(=O)NCCc3ccccc3OC)c(=O)oc2c1	none
COc1ccc(OC)c(Nc2c3ccccc3nc3ccccc23)c1	D1 antagonist -54
COc1ccc(Cn2c(=O)c3oc4ccccc4c3n(Cc3ccc(F)cc3)c2=O)cc1	none
Cc1cc2oc(C(=O)N(Cc3ccc(N(C)C)cc3)Cc3ccco3)c(C)c2cc1Cl	none
CCCN(CCC)CC(O)COc1ccc2c(c1)OCO2 (centres undefined)	D1 antagonist -45
O=C(Nc1ccc2c(c1)CCC2)Nc1ccc(F)cc1F	none
COc1cc(Cl)c(NS(=O)(=O)c2ccc3c(c2)CC(C)N3C(=O)C2CCC2)c(OC)c1 (centres undefined)	D1 antagonist -31
COc1cccc(NC(=O)c2cccc(N3C(=O)C4CCC(C)CC4C3=O)c2)c1 (centres undefined)	USP1-UAF1 inh inconclusive
CN(CCOc1ccccc1)CC(=O)Nc1ccc([N+](=O)[O-])cc1Cl	none
Cc1ccccc1CNS(=O)(=O)c1c(C(=O)N2CCCC2)c(C)n(C)c1C	TRHR PAM 35
CN1CCC(N(CCc2ccccc2)C(=O)CCC(=O)O)CC1	D1 antagonist -32
Nc1nc2c(ncn2[C@H]2C[C@H](O)[C@@H](CO)O2)c(=O)[nH]1	D1 antagonist -30
CC(=O)C(N=Nc1ccccc1)(Sc1nnc(-c2ccccc2)n1-c1ccccc1)C(C)=O	D1 antagonist -32
COc1ccc(CCNC(=O)CSc2nnnn2-c2cccc(C(C)=O)c2)cc1OC	none
Cc1ccc(S(=O)(=O)CC(=O)N2CCN(c3nc4c(F)cccc4s3)CC2)cc1	D1 ag 56 (no result: D1 antagonist)
COc1ccc(-c2c(C)nn3c(-c4ccccc4)cc(C)nc23)cc1OC	TRHR PAM 35.8
CC(C)(C)c1ccc(OCc2ccc(C(=O)Nc3cccnc3)o2)cc1	TRHR PAM 38.3
COc1ccc(OCC(O)CNC(=O)Nc2ccc(F)cc2)cc1 (centres undefined)	D1 antagonist -38.0
COc1cc(O)oc1C=Nc1ccc(Cl)cc1	none
COc1cccc(S(=O)(=O)N(C)C[C@H]2Oc3cc(Br)ccc3S(=O)(=O)N([C@@H](C)CO)C[C@H]2C)c1	USP1-UAF1 inh 18µM (no result: D1 antagonist, TRHR agonist, D1 potentiator, D1 ag, TRHR PAM)
O=C(NCCN1CCCCC1)c1ccc(Cn2c(SCc3ccc(F)cc3)nc3cccnc32)cc1	D1 antagonist -32.3
CCCOC(=O)C1[C@H]2C(=O)N(C(C)c3ccc(OC)cc3)C[C@]23C=C[C@H]1O3 (some centres undefined)	none
O=C(CSc1nnc2sc3ccccc3n12)N1CCN(c2ccccc2)CC1	D1 antagonist -59
COc1cccc(NC(=O)c2cc3c(=O)n(C)c4ccccc4c3n2C)c1	none
C=CCn1c(COc2ccccc2F)nnc1SCC(=O)c1c[nH]c2ccccc12	D1 antagonist -34.9
Cc1ccccc1CN1C(=O)c2ccccc2Sc2ccc(C(=O)NCc3ccccc3)cc21	none
CCn1cnc2c(Nc3ccc(CCC(=O)N=C(N)N)cc3)nc(C#N)nc21	none (no result: USP1-UAF1 inh)
O=C(NCCN1CCN(c2cccc(Cl)c2)CC1)Nc1ccccc1C(F)(F)F	D1 antagonist -43.3
CCn1c(=O)n(CC)c2cc(N3CCCC3)c(NC(=O)c3ccc(C)cc3)cc21	none
CCOC(=O)C1(Cc2ccc(Cl)cc2)CCN(C(C)Cc2ccc(O)c(OC)c2)CC1 (centres undefined)	D1 antagonist -37
O=C(N/N=C/c1cccnc1)c1ccccc1OCc1cccc(Br)c1	none
CCCC(=O)NC(=S)Nc1ccc(S(=O)(=O)Nc2ccc(OCC)cc2)cc1	none
COCCNC(=O)CCn1c(=O)[nH]c2cc(OC)c(OC)cc2c1=O	none
CN1C(=O)C(N=Nc2ccccc2C(=O)O)N(C)C1=S (centres undefined)	USP1-UAF1 inh inconclusive, D1 ag 46
CN1CC(=O)Nc2cc(C(=O)O)ccc21	D1 antagonist -31.0, USP1-UAF1 inh inconclusive
CC(=O)c1ccc(N2CCN(C(=O)Nc3ccc(C(C)C)cc3)CC2)cc1	D1 antagonist -47.1
CCc1ccc(NC(=O)CSc2nc(-c3cccc(OC)c3)nc3c2Cc2c(CO)cnc(C)c2O3)cc1	none
Cn1c(=O)c2c(n3c4ccccc4nc13)NC(=O)CC2c1ccccc1F (centres undefined)	none
Cc1c(Cl)c([N+](=O)[O-])nn1CCCC(=O)Nc1cccc(Cl)c1Cl	none
Cc1ccc(C(=O)NC(=S)NNC(=O)c2ccccc2O)cc1	D1 ag 55.2
COc1cc(OC)c(NC(=O)c2c(C)nn(-c3ccc(C)cc3)c2-n2cccc2)cc1Cl	none

Assay outcomes: PubChem, National Center for Advancing Translational Sciences (NCATS)
